This is one part of a sample in which hits are shown more often than they occur.
RBX1-CUL1 inh – inhibitors of human ROC1-CUL1 ubiquitin ligase activity. E3 ubiquitin-protein ligase RBX1 (Homo sapiens) + Cullin-1 (Homo sapiens), P62877+Q13616. AID 1347404, 2020. in vitro K48 di-Ub FRET, acceptor:donor ratio, 45 min. 140,000 tested, 0.6% active. inhibition, % at 10 µM; in the data active means inhibition above about 25%
Target sequence (P62877 whole entry, looked up): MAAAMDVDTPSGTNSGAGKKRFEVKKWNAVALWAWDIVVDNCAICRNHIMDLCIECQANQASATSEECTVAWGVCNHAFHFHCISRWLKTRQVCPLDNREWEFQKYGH
Target sequence (Q13616 whole entry, looked up): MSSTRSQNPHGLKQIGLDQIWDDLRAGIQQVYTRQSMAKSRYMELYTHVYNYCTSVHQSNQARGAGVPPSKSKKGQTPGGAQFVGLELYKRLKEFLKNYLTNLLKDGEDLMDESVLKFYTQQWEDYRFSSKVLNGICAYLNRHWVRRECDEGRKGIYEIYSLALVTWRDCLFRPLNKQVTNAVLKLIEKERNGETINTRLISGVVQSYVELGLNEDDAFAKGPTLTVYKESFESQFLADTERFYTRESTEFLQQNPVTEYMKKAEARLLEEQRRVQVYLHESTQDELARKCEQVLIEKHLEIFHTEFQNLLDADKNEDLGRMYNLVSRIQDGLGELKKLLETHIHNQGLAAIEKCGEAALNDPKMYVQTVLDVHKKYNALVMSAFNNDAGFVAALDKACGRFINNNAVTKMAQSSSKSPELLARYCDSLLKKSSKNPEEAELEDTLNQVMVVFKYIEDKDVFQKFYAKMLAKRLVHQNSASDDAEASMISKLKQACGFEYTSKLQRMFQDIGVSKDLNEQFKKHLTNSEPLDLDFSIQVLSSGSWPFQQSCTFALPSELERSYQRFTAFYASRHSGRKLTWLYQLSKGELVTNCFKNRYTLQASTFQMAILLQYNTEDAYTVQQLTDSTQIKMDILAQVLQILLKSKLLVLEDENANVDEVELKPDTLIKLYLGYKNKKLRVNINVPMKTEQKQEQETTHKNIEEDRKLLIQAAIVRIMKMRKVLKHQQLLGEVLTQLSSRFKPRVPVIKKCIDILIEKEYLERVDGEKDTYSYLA
* = called active by the depositor.

SMILES | RBX1-CUL1 inh
O=C(O)c1cc(S(=O)(=O)O)cc(Nc2c3ccccc3nc3ccccc23)c1O | -7
COc1cccc(/C=C2\C(=O)NC(=S)N(c3ccccc3C)C2=O)c1OC(C)C | 31*
Cc1ncc2c(c1-c1noc(-c3ccc(N)nc3)n1)CCN(CC1CCCC1)C2 | 2
COc1cccc(C2OC3(C(=O)c4ccccc4C3=O)C3C(=O)N(c4ccc(Br)cc4)C(=O)C23)c1 (stereo not given) | -6
Cc1ccc(Cl)cc1-c1ccc(/C=C2/C(=O)NC(=S)N(c3ccc(F)cc3)C2=O)o1 | 46*
O=C(N/N=C/c1cc([N+](=O)[O-])ccc1O)c1ccc(C(=O)N/N=C/c2cc([N+](=O)[O-])ccc2O)o1 | 98*
CCOC(=O)C1=C(N2CCOCC2)c2ccccc2S1(=O)=O | -12
Cn1nc(C(=O)N2CCN(c3ccc(Cl)cc3)CC2)c2c1-c1ccccc1SC2 | 1
CCC1CCc2c(sc(NC(=O)c3c(C)noc3C)c2C(N)=O)C1 (stereo not given) | 74*
Cc1sc2c(c1Br)-c1c(sc(C)c1Br)CSC2 | 8
CCOC(=O)c1nn(-c2ccc(C)cc2)cc1C(=O)c1ccco1 | 14
N#CC(C#N)C(CC(=O)c1ccccc1)c1ccc(Cl)cc1 (stereo not given) | 0
Cc1[nH]c2ccccc2c1C(C[N+](=O)[O-])c1ccccc1Cl (stereo not given) | 5
CC(C)(C)c1ccc(C(=O)N2CCC(C(=O)Nc3c(F)cccc3F)CC2)cc1 | -6
O=C(O)Cn1cc(/C=C2\SC(=Nc3ccccc3)N(c3ccccc3)C2=O)c2ccccc21 | 97*
CCOc1cc(CNc2ccc(O)cc2)cc(Br)c1OCc1ccccc1 | 4
CCOC(=O)C1C(CN(CC)Cc2ccccc2)=NC(=O)NC1c1ccc(Cl)cc1 (stereo not given) | -8
O=C(c1ccc(Cl)cc1)c1oc2ccc(Cl)cc2c1-c1cnc2c(c1)COc1ccc(Cl)cc1-2 | -4
Cc1nc(N2C(=O)C(=O)C(C(=O)c3ccccc3)C2c2ccc(Cl)c(Cl)c2)sc1C (stereo not given) | -2
c1ccc(C[n+]2cccc3c2CCCC3)nc1 | 45*
Cc1ccc(S(=O)(=O)N=S(C)c2ccccc2)cc1 (stereo not given) | 1
CCCCCCCCCCc1ccc(-c2ccc(C(=O)CC(C)=O)cc2)cc1 | -1
CC(C)c1ccccc1OCC(=O)Nc1ccc(S(=O)(=O)Nc2ccccn2)cc1 | -5
Cc1ccc(C(=O)Nc2sc3c(c2C(=O)O)CCCC3)cc1 | 47*
COc1cccc(C=Nc2ccc(C(N)=O)cc2)c1O | 3
SMILES | RBX1-CUL1 inh
Cc1nc(C(=O)N2CCCC(CCC(=O)N3CCN(c4ccccn4)CC3)C2)cs1 (stereo not given) | 3
O=C(O)COc1ccc(/C=C2/SC(=O)N(Cc3ccc(F)cc3)C2=O)cc1Br | 5
Cc1ccc2c(Cl)c(C)c(-n3ncc(C#N)c3N)nc2n1 | 4
COc1cc(F)ccc1C(=O)NCCC1CN(c2cnn(C)c(=O)c2)CCO1 (stereo not given) | 6
CCCS(=O)(=O)N1CCCC(CNC(=O)c2ccccc2Cl)C1 (stereo not given) | -3
Cn1c2ccccc2c2nsnc21 | 5
Nc1ccc2cccc(C(=O)O)c2n1 | 70*
CC(=O)N1CCC(N2CCOc3ccc(C(O)C(c4ccccc4)c4ccccc4)cc3C2)CC1 (stereo not given) | 3
O=C(O)c1cc2c3c(c1)C1CC=CC1C(c1ccc(Br)cc1)N3CC1CC=CC21 (stereo not given) | 102*
CCc1ccc(OCCNc2cc(NCC(C)O)ccc2[N+](=O)[O-])cc1 (stereo not given) | -1
O=C(NCc1cn2ccsc2n1)c1coc(Cn2cnc3ccccc32)n1 | 5
CCOc1ccc(/C=C2/SC(=O)N(CNc3cccc(F)c3)C2=O)cc1OCC | 4
C=CCn1c(SCc2nc(N)nc(N3CCCCC3)n2)nnc1-c1cccnc1 | 2
CCc1ccc(N=C2NC(=O)/C(=C\c3cc(Cl)c(OCC#N)c(OC)c3)S2)cc1 | 8
Cc1ccc(S(=O)(=O)C(F)F)cc1 | 9
Nc1nc(-c2ccccc2)c(Cl)nc1-c1ccccc1 | 5
Cc1nonc1C(=O)N=Nc1c2ccccc2c2nc3no[nH]c3nc12 | 45*
CC1(C2CCN(C(=O)c3cc4ccccc4oc3=O)CC2)NC(=O)N(Cc2ccsc2)C1=O (stereo not given) | 13
Cc1ccc(-c2ccc(/C=C3/SC(=S)NC3=O)o2)c(Br)c1 | 96*
CC#CC(=O)N1CCCC(CCc2ccc(OC)cc2)C1 (stereo not given) | -8
Cc1ccc(NC(=O)CN2C(=O)S/C(=C\c3ccc(N4CCCC4)c(F)c3)C2=O)c(C)c1 | -6
COc1cc(N2CCCC2)c(OC)cc1C=C1C(=O)c2ccccc2C1=O | 48*
Cc1ccc(-n2cnc3ncnc(-c4ccc(Br)cc4)c32)cc1 | 4
O=C1NN(c2ccccc2)C(=O)/C1=C/c1cc(Br)ccc1OCCCOc1ccc(Cl)cc1 | 18
O=C(/C(=C/c1ccccc1)Sc1ccccc1)c1ccc([N+](=O)[O-])o1 | 3
COc1ccccc1N=Cc1cc2c(cc1O)OC(=N)C(C#N)C2c1cccc(F)c1 (stereo not given) | 21

Screening data: PubChem, Pan Lab, Icahn School of Medicine at Mount Sinai
